The target of test [1] is RAC-alpha serine/threonine-protein kinase (Homo sapiens) (UniProt P31749). To be noted: at 0.1 µM.
Test [2] has the same target. To be noted: at 1 µM.
The target of test [3] is RAC-beta serine/threonine-protein kinase (Homo sapiens) (UniProt P31751). To be noted: at 0.1 µM.
The target is the same in test [4]. Particulars: at 1 µM.
The target of test [5] is RAC-gamma serine/threonine-protein kinase (Homo sapiens) (UniProt Q9Y243). To be noted: at 0.1 µM.
Test [6] shares this target. Particulars: at 1 µM.
In test [7] the target is G protein-coupled receptor kinase 6 (Homo sapiens) (UniProt P43250). Particulars: at 0.1 µM.
For test [8] the target is unchanged. Particulars: at 1 µM.
The target of test [9] is T1, Rhodopsin kinase GRK7 (Homo sapiens) (UniProt Q8WTQ7).
T1 sequence (whole entry): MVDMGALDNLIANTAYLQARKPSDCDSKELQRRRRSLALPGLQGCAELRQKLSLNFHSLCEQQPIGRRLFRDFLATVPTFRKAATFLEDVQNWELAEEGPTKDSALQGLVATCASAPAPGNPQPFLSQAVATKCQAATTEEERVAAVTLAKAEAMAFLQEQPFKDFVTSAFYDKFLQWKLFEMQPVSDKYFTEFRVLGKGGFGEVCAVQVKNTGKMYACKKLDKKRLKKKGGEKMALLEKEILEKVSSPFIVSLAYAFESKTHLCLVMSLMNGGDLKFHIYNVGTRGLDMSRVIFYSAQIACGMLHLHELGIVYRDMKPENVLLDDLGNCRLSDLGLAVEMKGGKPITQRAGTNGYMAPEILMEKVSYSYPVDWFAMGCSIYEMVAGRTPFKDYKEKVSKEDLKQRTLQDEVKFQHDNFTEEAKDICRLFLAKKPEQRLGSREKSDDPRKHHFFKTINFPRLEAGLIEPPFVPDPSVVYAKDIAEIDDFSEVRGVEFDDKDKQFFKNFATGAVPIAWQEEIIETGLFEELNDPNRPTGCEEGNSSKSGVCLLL
To be noted: at 0.1 µM.

In test [10] the target is T1, Rhodopsin kinase GRK7 (Homo sapiens). Particulars: at 1 µM.
Test [11] deals with Serine/threonine-protein kinase MRCK alpha (Homo sapiens) (UniProt Q5VT25). Particulars: at 0.1 µM.
Test [12] has the same target. To be noted: at 1 µM.
In test [13] the target is Serine/threonine-protein kinase MRCK beta (Homo sapiens) (UniProt Q9Y5S2). To be noted: at 0.1 µM.
Test [14] has the same target. To be noted: at 1 µM.
Test [15] addresses Ribosomal protein S6 kinase alpha-5 (Homo sapiens) (UniProt O75582). To be noted: at 0.1 µM.
Test [16] shares this target. Particulars: at 1 µM.
The target in test [17] is Ribosomal protein S6 kinase alpha-4 (Homo sapiens) (UniProt O75676). To be noted: at 0.1 µM.
Test [18] has the same target. To be noted: at 1 µM.
Test [19] has as its target Ribosomal protein S6 kinase beta-1 (Homo sapiens) (UniProt P23443). To be noted: at 0.1 µM.
Test [20] has the same target. Particulars: at 1 µM.

We go through seven compounds from ChEMBL document CHEMBL1961873, “Compounds: GSK PKIS; Assays: Nanosyn kinase panel” (2012).

G protein-coupled receptor kinase 6 (Homo sapiens), sequence (P43250 whole entry, looked up): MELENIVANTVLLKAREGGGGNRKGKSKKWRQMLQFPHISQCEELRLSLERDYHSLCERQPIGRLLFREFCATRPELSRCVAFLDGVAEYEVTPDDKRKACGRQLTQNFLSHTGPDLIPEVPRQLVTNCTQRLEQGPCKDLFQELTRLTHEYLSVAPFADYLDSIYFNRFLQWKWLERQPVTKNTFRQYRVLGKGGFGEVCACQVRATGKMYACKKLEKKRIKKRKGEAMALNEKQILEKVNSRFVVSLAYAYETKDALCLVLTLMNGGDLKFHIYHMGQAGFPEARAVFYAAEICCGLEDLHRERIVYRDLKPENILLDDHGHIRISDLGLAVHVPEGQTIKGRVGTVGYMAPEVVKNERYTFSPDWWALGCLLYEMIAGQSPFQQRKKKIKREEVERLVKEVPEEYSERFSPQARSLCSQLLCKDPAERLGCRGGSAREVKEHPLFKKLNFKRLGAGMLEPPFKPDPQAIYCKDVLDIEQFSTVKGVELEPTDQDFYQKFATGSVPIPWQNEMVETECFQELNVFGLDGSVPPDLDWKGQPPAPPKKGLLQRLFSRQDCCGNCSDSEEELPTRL
RAC-gamma serine/threonine-protein kinase (Homo sapiens), sequence (Q9Y243 whole entry): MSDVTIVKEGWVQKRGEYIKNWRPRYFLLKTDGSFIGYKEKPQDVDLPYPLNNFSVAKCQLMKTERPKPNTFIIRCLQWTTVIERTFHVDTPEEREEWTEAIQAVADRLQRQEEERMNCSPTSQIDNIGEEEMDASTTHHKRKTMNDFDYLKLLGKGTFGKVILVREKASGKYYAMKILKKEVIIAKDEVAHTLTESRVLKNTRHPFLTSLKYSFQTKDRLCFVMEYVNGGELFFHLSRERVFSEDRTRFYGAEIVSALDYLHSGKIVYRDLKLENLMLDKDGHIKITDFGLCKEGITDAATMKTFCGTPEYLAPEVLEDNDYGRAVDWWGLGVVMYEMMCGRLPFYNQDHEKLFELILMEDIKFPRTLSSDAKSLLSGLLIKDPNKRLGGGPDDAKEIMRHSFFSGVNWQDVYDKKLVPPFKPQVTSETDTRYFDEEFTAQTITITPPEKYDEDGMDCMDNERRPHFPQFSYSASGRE
Ribosomal protein S6 kinase alpha-5 (Homo sapiens), sequence (O75582 whole entry, looked up): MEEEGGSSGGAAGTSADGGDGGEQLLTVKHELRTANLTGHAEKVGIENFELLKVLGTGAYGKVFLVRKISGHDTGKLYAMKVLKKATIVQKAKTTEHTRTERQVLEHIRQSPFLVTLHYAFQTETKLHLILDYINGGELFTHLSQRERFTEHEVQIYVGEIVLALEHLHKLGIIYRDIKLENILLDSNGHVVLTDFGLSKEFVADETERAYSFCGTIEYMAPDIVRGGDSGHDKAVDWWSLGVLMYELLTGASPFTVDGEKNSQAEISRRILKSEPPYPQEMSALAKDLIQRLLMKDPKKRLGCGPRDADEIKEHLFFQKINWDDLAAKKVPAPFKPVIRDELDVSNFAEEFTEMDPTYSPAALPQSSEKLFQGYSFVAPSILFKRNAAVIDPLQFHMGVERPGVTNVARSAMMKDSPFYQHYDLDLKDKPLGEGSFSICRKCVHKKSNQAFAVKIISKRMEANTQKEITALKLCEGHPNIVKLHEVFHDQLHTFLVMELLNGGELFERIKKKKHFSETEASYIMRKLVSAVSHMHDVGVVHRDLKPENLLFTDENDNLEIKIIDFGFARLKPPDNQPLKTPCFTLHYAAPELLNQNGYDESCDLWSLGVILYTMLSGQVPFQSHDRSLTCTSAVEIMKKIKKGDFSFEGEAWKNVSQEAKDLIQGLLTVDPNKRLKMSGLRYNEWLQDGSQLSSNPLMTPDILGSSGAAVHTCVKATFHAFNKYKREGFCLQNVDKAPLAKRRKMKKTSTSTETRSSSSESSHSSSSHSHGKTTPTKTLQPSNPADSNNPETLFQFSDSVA
RAC-alpha serine/threonine-protein kinase (Homo sapiens), sequence (P31749 whole entry): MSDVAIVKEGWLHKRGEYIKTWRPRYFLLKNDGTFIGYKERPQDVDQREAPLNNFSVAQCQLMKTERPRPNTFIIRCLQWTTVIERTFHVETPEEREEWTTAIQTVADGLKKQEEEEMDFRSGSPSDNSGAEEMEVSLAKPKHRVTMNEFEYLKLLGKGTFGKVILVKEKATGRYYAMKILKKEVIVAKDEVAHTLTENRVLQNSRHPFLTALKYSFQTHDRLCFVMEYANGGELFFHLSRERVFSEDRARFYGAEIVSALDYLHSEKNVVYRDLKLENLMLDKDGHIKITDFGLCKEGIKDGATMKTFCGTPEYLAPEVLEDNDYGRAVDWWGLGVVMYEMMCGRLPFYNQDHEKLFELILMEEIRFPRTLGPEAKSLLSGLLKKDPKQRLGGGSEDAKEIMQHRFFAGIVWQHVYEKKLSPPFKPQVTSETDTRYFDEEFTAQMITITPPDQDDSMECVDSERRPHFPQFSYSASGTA
Serine/threonine-protein kinase MRCK beta (Homo sapiens), sequence (Q9Y5S2 whole entry): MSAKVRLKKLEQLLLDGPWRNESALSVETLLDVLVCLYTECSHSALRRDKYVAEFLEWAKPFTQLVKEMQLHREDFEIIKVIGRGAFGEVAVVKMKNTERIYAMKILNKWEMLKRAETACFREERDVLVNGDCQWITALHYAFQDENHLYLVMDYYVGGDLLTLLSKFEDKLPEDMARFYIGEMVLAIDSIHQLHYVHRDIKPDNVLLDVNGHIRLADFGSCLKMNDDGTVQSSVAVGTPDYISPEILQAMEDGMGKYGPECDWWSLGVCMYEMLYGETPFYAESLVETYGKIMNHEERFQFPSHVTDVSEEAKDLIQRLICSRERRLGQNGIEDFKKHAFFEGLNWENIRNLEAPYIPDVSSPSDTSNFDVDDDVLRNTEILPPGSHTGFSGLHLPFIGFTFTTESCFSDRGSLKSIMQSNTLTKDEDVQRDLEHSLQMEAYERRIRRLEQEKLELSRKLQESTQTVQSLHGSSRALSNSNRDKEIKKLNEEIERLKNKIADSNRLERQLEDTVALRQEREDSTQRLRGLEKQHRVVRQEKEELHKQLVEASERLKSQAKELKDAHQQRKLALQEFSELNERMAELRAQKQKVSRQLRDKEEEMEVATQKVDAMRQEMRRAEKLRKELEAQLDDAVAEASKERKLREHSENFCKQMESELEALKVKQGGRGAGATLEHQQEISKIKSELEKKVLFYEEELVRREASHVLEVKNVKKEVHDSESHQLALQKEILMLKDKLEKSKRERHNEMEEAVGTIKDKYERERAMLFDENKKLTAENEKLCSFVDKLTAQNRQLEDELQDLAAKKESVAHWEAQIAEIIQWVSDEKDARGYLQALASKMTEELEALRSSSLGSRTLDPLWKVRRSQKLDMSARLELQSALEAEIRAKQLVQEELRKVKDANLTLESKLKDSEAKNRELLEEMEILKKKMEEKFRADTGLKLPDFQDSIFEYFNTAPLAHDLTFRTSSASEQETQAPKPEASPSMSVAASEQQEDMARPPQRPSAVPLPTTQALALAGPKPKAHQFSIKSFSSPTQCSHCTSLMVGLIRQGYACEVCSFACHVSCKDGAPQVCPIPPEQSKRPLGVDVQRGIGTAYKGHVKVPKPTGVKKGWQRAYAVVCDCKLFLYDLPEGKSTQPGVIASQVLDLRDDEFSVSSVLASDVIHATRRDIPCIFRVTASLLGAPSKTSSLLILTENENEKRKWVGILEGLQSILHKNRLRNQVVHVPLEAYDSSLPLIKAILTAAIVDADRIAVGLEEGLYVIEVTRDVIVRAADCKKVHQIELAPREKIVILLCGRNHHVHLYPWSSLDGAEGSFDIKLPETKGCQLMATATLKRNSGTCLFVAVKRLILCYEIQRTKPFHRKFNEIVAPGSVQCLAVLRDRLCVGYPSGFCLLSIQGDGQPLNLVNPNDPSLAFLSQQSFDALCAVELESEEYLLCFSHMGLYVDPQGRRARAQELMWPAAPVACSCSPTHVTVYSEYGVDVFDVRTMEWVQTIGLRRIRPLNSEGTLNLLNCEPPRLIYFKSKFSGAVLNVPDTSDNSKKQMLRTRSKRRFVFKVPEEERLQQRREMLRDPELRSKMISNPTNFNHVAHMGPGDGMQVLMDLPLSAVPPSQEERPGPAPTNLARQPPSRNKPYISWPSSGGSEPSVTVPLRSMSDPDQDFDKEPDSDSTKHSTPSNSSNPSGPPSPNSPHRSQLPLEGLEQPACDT
Ribosomal protein S6 kinase beta-1 (Homo sapiens), sequence (P23443 whole entry, looked up): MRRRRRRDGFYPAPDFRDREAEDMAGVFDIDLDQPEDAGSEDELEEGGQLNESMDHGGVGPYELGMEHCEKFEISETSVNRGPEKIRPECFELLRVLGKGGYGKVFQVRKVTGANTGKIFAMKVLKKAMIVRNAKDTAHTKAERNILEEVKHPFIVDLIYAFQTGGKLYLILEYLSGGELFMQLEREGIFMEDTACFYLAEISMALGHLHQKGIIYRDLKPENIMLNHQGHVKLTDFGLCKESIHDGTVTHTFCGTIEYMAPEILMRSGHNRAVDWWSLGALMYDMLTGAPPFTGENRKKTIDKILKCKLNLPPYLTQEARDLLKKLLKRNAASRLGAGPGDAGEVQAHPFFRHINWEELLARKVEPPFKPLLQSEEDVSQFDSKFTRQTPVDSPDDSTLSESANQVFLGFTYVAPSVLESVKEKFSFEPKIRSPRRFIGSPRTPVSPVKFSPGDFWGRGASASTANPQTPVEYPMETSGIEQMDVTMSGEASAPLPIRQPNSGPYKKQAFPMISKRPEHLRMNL
RAC-beta serine/threonine-protein kinase (Homo sapiens), sequence (P31751 whole entry): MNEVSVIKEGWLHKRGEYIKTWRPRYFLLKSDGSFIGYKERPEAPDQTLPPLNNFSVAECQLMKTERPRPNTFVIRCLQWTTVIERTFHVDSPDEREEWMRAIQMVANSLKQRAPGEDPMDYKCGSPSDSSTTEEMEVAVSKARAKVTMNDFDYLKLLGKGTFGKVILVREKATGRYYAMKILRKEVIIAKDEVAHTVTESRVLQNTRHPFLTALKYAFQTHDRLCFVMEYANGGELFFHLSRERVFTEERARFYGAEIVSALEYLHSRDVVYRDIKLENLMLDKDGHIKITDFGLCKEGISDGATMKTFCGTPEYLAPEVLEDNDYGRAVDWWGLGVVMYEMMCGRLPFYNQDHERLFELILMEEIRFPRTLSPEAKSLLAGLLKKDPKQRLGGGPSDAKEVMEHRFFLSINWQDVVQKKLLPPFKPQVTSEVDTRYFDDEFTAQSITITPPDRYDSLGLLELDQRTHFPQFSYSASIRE

For the compound `O=C(Nc1n[nH]c2nc(-c3ccco3)ccc12)C1CC1`, the inhibition in test [1] is -0.33%; in test [2], 0.8%; in [3], 0.45%; in [4], 0.89%; in [5] it was 0.35%; in [6], 0.8%. Further, the inhibition is 1.97% in test [7]; -2.2% in test [8]; -1.29% in test [9]; -7.98% in [10]; -0.04% in test [11]; -0.15% in test [12]. Moreover, the inhibition in [13] stood at 0.63%; in test [14], 3.54%; in test [15] it was 6.97%; in [16], 8.4%; in [17], 1.68%; in test [18], 3.29%. Further, the inhibition was determined as 1.44% in [19] and 2.43% in test [20].
On to `Clc1ccc(CNc2nccc(-c3cnn4ncccc34)n2)cc1`, for which the inhibition in test [1] was 0.58%; in test [2], 0.44%; in [3], 0.17%; in test [4], -0.27%; in test [5] it was 2.1%; in test [6], 1.14%. Besides, the inhibition was 5.42% in test [7]; 1.78% in test [8]; 1.36% in test [9]; -5.11% in [10]; 0% in test [11]; 2.46% in test [12]. Further, the inhibition was -1.16% in test [13]; 0.3% in [14]; 6.95% in [15]; 7.87% in [16]; 1.14% in test [17]; 1.71% in test [18]. Also, the inhibition worked out at 1.82% in test [19] and 2.04% in test [20].
Turning to `O=C1NC(=O)C(c2cccc(Cl)c2)=C1Nc1ccc(Cl)c(C(=O)O)c1`, the inhibition in test [1] worked out at 0.08%; in [2], 1.15%; in test [3], 1.52%; in test [4], 0.7%; in test [5], 1.61%; in test [6], 0.58%. Moreover, the inhibition in test [7] came out at 4.67%; in [8], 8.66%; in [9], 13.2%; in test [10], 9.31%; in test [11], 1.43%; in test [12], 4.38%. The inhibition in [13] was 0.15%; in test [14], -0.05%; in [15], 3.03%; in test [16], 2.1%; in test [17], 2.51%; in test [18] it was 2.85%. The inhibition in test [19] was determined as 0.51%; in test [20], 1.96%.
Turning to `COc1cccc(/C=N/Nc2ncnc3c2cnn3-c2cccc(OC)c2)c1`, the inhibition in [1] is 1.02%; in [2], -0.26%; in test [3], 2.42%; in test [4], 1.51%; in test [5] it was 2.66%; in [6] it was 3.67%. Besides, the inhibition was 5.6% in test [7]; 4.38% in test [8]; 9.5% in test [9]; 5.51% in [10]; 1.64% in test [11]; -0.23% in [12]. The inhibition is -0.8% in [13]; 0.84% in test [14]; 2.19% in [15]; -0.07% in [16]; 2.48% in test [17]; 2.78% in test [18]. The results for the inhibition in test [19] and in [20] were 1.49% and 2.2%, respectively.
As to `COC(=O)Nc1nc2ccc(Sc3ccc(NC(=O)Nc4cc(C(F)(F)F)ccc4F)cc3)cc2[nH]1`, the inhibition is 0.65% in [1]; 0.76% in test [2]; -0.16% in [3]; -0.51% in [4]; 0.73% in [5]; 0.99% in [6]. Also, the inhibition in [7] is 2.62%; in test [8] it was -0.1%; in test [9], -0.34%; in [10], -6.83%; in test [11], 0.78%; in test [12], 0.4%. Further, the inhibition in [13] was -0.23%; in [14], -1%; in test [15], 1.97%; in test [16], 2.08%; in [17], 0.7%; in test [18], 0.37%. The figures for the inhibition in [19] and in test [20] were 78.2% and 7.6%, respectively.
Turning to `COc1cc(Nc2ncc3c(C)nc(-c4cccc(C(F)(F)F)c4)n3n2)cc(OC)c1OC`, the inhibition in [1] was found to be 0.55%; in test [2], 0.77%; in [3], 1.62%; in [4] it was 1.52%; in test [5] it was 1.12%; in test [6] it was 1.21%. The inhibition is 1.33% in test [7]; 4.77% in test [8]; 3.66% in test [9]; 6.59% in test [10]; -0.66% in test [11]; 4.12% in test [12]. In addition, the inhibition in test [13] is -1.16%; in [14], -0.4%; in test [15], 2.79%; in test [16], 5.2%; in [17], 2.89%; in test [18] it was 8.48%. In addition, the inhibition in test [19] is 2.17%; in [20] it was 5.51%.
Consider `Cc1ccc(C(=O)NC2CCC2)cc1-c1ccc(C(=O)NCC2CC2)cc1`, for which the inhibition in test [1] is 0.45%; in [2], -0.14%; in [3] it was 1.03%; in [4], 1.6%; in test [5], 2.92%; in [6], 2.79%. For the same compound, the inhibition is 1.01% in [7]; 1.27% in test [8]; 2.9% in [9]; 3.16% in [10]; 0.19% in [11]; 0.56% in [12]. Also, the inhibition in test [13] came to 0.73%; in test [14], 0.97%; in test [15] it was 2.7%; in test [16], 2.99%; in test [17], 1.75%; in test [18] it was 3.11%. In addition, the values for the inhibition in test [19] and in test [20] were 1.12% and 0.01%, respectively.

As a reminder, the inhibition is the change of the read-out against control, counted positive when it falls.
